Compound activity deposited in PubChem BioAssay by several laboratories.
The list is not random: actives were taken first. Their share in the collection is about 3.5%.
MBD2 inh: inhibitors of human MBD2 binding to methylated oligonucleotide; TR-FRET; inhibition, % at 4.4 µM; 370,000 tested, 0.31% active; AID 686964; in the data active = inhibition above about 13%
Target sequence (Q9UBB5 whole entry, looked up): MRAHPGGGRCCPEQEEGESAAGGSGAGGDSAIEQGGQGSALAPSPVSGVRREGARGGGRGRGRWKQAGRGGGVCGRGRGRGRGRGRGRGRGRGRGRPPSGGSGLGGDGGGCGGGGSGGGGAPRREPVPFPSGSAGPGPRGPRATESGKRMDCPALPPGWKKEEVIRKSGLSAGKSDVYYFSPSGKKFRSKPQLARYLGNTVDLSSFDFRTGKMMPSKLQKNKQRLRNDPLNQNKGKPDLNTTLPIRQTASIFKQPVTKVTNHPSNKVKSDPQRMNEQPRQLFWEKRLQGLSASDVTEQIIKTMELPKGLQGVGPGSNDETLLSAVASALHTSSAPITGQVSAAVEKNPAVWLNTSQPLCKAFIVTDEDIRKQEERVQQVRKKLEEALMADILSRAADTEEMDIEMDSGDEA
rCAG binder: molecules binding r(CAG) RNA repeats. inhibition, % at 3 µM. r(CAG) RNA repeat, TO-PRO-1 dye displacement fluorescence. 370,000 tested, 1.3% active;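 active = inhibition above the plate cutoff, the mean of all test compounds on that plate plus 3 SD, cut at about 35% in these data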;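 note: 0% = DMSO alone and 100% = 100 µM mitoxantrone as full dye displacement; higher means more dye released from RNA so lower well fluorescence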
UHRF1 binding: UHRF1 methyl-DNA binding inhibition; UHRF1 binding to methylated oligo, TR-FRET; inhibition, % at 4.4 µM; 370,000 tested, 0.75% active; AID 687016; in the data active = inhibition above about 21%;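 note: UHRF1 SRA domain binding a hemimethylated CpG hairpin DNA probe; 0% = median of test compound wells and 100% = reference inhibitor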
DNMT1 block: inhibitors of human DNMT1; DNMT1 molecular beacon, Hinp1I cleavage, fluorescence; inhibition (reported as % activation of signal), % at 10 µM; 360,000 tested, 0.83% active; P26358; AID 588458; in the data active = inhibition above about 50%
PG9 binder: binds the HIV-1 gp120 antibody PG9. TR-FRET gp120-PG9 antibody binding. inhibition, % at 6.7 µM. 360,000 tested, 0.43% active. AID 624416; in the data active = inhibition above about 8.5%
LEDGF integ inh: blocks HIV-1 LEDGF/p75-dependent DNA integration. AID 743269. TR-FRET IN-LEDGF/p75 DNA integration, Eu/Cy5. 370,000 tested, 0.64% active. inhibition, % at 3.7 µM;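 active = inhibition above the screen-wide mean plus 3 SD, cut at about 13% in these data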;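 note: signal is the Cy5 over europium emission ratio at 671 and 618 nm; 0% = plate median of compound wells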
IN multimer act: activates HIV-1 integrase multimerization in LEDGF counter-screen; shares compounds with LEDGF integ inh; TR-FRET HIV-1 integrase multimerization, biochemical; activation, % at 7.7 µM; 2,000 tested, 17% active; AID 1053131; in the data active = activation above about 8.9%
TR-FRET interf: optically interferes with TR-FRET readout in LEDGF counter-screen; 2,000 tested, under 10 active; inhibition, % at 7.7 µM; shares compounds with LEDGF integ inh; TR-FRET optical interference counterscreen, HIV-1 IN multimerization;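 active = inhibition above the mean over all tested compounds plus 3 SD, which no compound reached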;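 note: 0% = integrase with antibodies and DMSO and 100% = antibodies without integrase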
LEDGF integ conf: LEDGF/p75-dependent HIV-1 integration inhibition, confirmation; TR-FRET LEDGF/p75-dependent HIV-1 integration, biochemical; AID 1053136; 2,000 tested, 36% active; shares compounds with LEDGF integ inh; inhibition, % at 3.7 µM; in the data active = inhibition above about 14%
An asterisk follows results filed as active; / = no result given.

SMILES	MBD2 inh	rCAG binder	UHRF1 binding	DNMT1 block	PG9 binder	LEDGF integ inh	IN multimer act	TR-FRET interf	LEDGF integ conf
O=C(CN1CCCCCC1)Nc1cc(C(F)(F)F)ccc1Cl	0	-5	1	2	1	-1	/	/	/
Clc1cccc(Oc2cnns2)c1Cl	1	2	3	-3	-2	17*	2	-7	-5
CCOC(=O)C1=CCN(S(=O)(=O)c2ccccc2F)C1c1ccc(Cl)c(Cl)c1 (configuration not stated)	0	4	-1	-1	1	-2	/	/	/
COc1cc(NC(=O)CNc2cccc(S(=O)(=O)N3CCCC3)c2)cc(OC)c1	1	4	-1	-4	0	-3	/	/	/
COC(=O)C1CN(Cc2ccc(C)cc2)CCS(=O)(=O)N1Cc1cn(Cc2ccc(F)cc2)nn1 (configuration not stated)	6	1	10	/	/	2	/	/	/
COc1ccc(-c2cc(C(=O)N(C3CCCCC3)C3CCCCC3)no2)cc1	5	6	-1	/	/	-3	/	/	/
Cc1ccc(NC(=O)c2ncn(CC(=O)NCC(C)c3ccccc3)n2)cc1C (configuration not stated)	1	1	2	6	1	-1	/	/	/
O=C1C=CC(=O)c2c(O)c(N3CCN(CCO)CC3)c(Cl)c(O)c21	0	26	18	103*	2	26*	91*	-322	78*
CC(=O)c1sc(NCc2ccccc2)nc1C	-7	2	-1	1	0	29*	-1	5	3
O=C(CCC(=O)c1ccccc1)Nc1ccccc1	1	4	3	0	0	14*	0	2	-1
Clc1ccc(-c2ccc(C=Nc3ccc(N4CCOCC4)cc3)o2)cc1	-1	7	-1	-15	-7	18*	2	-9	7
CC(Nc1cccc2ccccc12)C(=O)N/N=C/c1ccccn1 (configuration not stated)	-4	6	4	-11	-2	23*	3	-15	-4
CCCn1c(=O)c(C(=O)NCc2ccc3c(c2)OCO3)c(O)c2ccccc21	1	-1	5	-2	2	-1	/	/	/
Cc1ccc(/C=N/Nc2nncn2N)cc1	-2	-1	11	1	0	65*	-3	11	4
Cc1ccc(N=Cc2cc3c(cc2O)OC(N)=C(C#N)C3c2ccccc2)cc1 (configuration not stated)	-2	10	-1	-20	-2	30*	4	-18	15*
COc1ccc(/C=C/C(=O)OCc2cc(=O)n3c(n2)sc2ccccc23)cc1	3	6	5	6	0	-1	/	/	/
C[C@H]1CN([C@@H](C)CO)C(=O)c2cc(Br)cnc2O[C@@H]1CN(C)C(=O)C1CCC1	0	1	0	-2	1	-5	/	/	/
Cc1nc(=S)c2ccccc2[nH]1	-2	2	-1	5	-1	1	/	/	/
COc1ccc2cc(CN(Cc3ccco3)C(=S)NCC3CCCO3)c(=O)[nH]c2c1 (configuration not stated)	8	4	3	-4	-2	-1	/	/	/
O=C1c2c(O)cc(O)cc2O[C@@]12c1c(cc(O)c3c1O[C@H](c1ccc(O)cc1)[C@@H](O)C3)O[C@@H]2c1ccc(O)cc1	4	20	24*	-1	-2	18*	13*	-67	39*
Brc1cc2c(cc1/C=N/Nc1nc3ccccc3s1)OCO2	-4	4	2	15	-2	1	/	/	/
O=C(O)c1ccccc1-c1noc(-c2ccccc2F)n1	1	/	7	/	/	-1	/	/	/
CCOC(=O)N1CCN(C(=O)C[C@@H]2C(=O)N3CCCC4=C3[C@@]2(C(=O)OCC)CCC4)CC1	0	-2	-2	/	/	7	/	/	/
C/C(=C\C(=O)c1ccc(Cl)cc1)Nc1ccc(N2CCOCC2)cc1	0	1	-4	21	-2	8	/	/	/
Cn1ncc([N+](=O)[O-])c1C(=O)Nc1ccc(-c2nc3ccccc3o2)cc1	-6	13	-3	-2	-1	35*	0	0	-8
SMILES	MBD2 inh	rCAG binder	UHRF1 binding	DNMT1 block	PG9 binder	LEDGF integ inh	IN multimer act	TR-FRET interf	LEDGF integ conf
COc1cc(C(=O)OCC(=O)N2CCN(S(=O)(=O)c3ccc(C)cc3C)CC2)c([N+](=O)[O-])cc1OC	5	8	-1	-2	0	-2	/	/	/
Cc1nn(C)cc1-c1n[nH]c(=S)n1-c1ccc(F)cc1	5	-3	3	6	0	-4	/	/	/
Cn1cc(Cl)c(-c2n[nH]c(=S)n2-c2ccc(F)cc2)n1	-1	0	-1	5	0	28*	-1	4	-6
O=C1c2cc(O)c(O)cc2S(=O)(=O)C1c1ccccc1 (configuration not stated)	2	6	27*	1	-5	23*	2	-8	8
CCCC(=O)Nc1cc(S(=O)(=O)N2CCOCC2)ccc1N1CCCCC1	1	3	3	-2	-2	3	/	/	/
COc1cc(NC(C)CCCN)c2nc(C)ccc2c1Oc1ccc(F)cc1 (configuration not stated)	-10	8	-1	-14	-1	4	/	/	/
CCC1COC(c2cccn2Cc2ccc(Cl)cc2)=N1 (configuration not stated)	4	-4	1	1	2	14*	0	0	-1
O=C(CSc1nnc(Nc2ccccc2)s1)NCc1ccco1	1	5	-1	5	0	-1	/	/	/
CCCCN(C)CCNC(=O)c1nn(-c2ccc(OC)cc2)c(=O)c2c1c1ccccc1n2C	3	1	2	0	2	2	/	/	/
O=c1cc(-c2ccc(F)cc2)[nH][nH]1	-9	-3	-1	-10	-1	17*	2	-12	17*
N=C1/C(=C\c2coc3ccccc3c2=O)C(=O)N=C2SC(c3ccncc3)=NN12	-4	-42	-6	35	0	25*	0	-1	62*
O=C(O)CCC(=O)Nc1ccc(N2CCCCCC2)cc1	-3	-2	-2	-9	-12	14*	5	-25	-10
N#Cc1ccc(-c2nc3ccc(Br)cn3c2Cc2cccc(Cl)c2)cc1	4	18	-3	-5	2	-2	/	/	/
CC(C)C[C@@H](CN)NC(=O)c1nc[nH]c1C(=O)N[C@@H](Cc1ccccc1)C(=O)CNC[C@H](C)NC(=O)c1nc[nH]c1C(=O)N[C@@H](C)C(=O)O	-2	0	2	-21	2	-3	/	/	/
